# Screening results deposited in PubChem by several laboratories.
# RmlCD inh 1536: M. tuberculosis RmlC/RmlD coupled enzyme inhibitors, primary screen, biochemical, compound mixtures, 384-well, from 1536-well plates; inhibition, % at 3.6 µM; 0.03% of 160,000 active; RmlC+RmlD coupled enzyme assay, percent inhibition; primary screen in compound mixtures; in the data active = inhibition mostly above about 34%, no sharp cut-off
# Target sequence (P9WH09 whole entry, looked up): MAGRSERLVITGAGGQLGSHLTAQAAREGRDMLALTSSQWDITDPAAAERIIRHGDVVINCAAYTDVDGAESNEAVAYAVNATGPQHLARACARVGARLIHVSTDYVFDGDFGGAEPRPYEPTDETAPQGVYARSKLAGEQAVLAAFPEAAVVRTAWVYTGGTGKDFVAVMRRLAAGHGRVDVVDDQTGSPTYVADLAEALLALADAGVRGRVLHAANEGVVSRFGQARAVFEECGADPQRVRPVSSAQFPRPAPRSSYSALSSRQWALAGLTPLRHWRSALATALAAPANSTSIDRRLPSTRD
# Target sequence (P9WH11 whole entry, looked up): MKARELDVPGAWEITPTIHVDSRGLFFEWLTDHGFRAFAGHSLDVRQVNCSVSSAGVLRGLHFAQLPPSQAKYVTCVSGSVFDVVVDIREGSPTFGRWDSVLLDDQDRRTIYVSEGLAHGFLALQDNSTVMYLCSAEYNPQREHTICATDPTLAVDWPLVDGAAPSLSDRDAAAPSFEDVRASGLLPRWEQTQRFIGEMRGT
# RecA splice inh: Mtb RecA intein splicing inhibitors, primary screen, biochemical, fluorescence, HTS | AID 2221, 2009 | 0.75% of 290,000 active | cell-free RecA intein splicing | inhibition, % (no concentration beside the values) | Protein RecA (Mycobacterium tuberculosis (strain ATCC 25618 / H37Rv)), P9WHJ3; in the data active = inhibition above about 30%;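 also: 0% = vehicle wells and 100% = reference inhibitor control wells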
# GFP chromo cs: counter-screen: blocks GFP chromophore formation, dose response, counter-screen, biochemical, fluorescence, homogeneous. shares compounds with RecA splice inh. cell-free GFP chromophore formation. EC50, µM. 83% of 2,100 active. AID 434968, 2010; call rule not given here
# * marks the source's active call; other numbers are inactive results; ? = inconclusive; . = no result shown. Most compounds without a hit are left out; they make up all but 0.77% or so of the library.
SMILES,RmlCD inh 1536,RecA splice inh,GFP chromo cs
CCCN1C2CCCC1CC(NC(=O)c1ccccc1F)C2 (stereo not given),17,-1,.
COc1ccccc1N1CCN(C(=O)c2cc3cc(C)ccc3[nH]2)CC1,.,-2,.
C/C(CC(=O)Nc1ccccn1)=N\NC(=O)c1ccc2ccccc2c1,8,0,.
COc1ccc2nc3cc(Cl)ccc3c(Nc3cc(C(C)C)c(O)cc3C)c2c1,.,73*,0.75*
Cc1ccc(NC(=O)NNS(=O)(=O)c2ccc(Br)cc2)cc1,8,-2,.
Cc1nc2c(-c3ccc(Cl)cc3)cnn2c2c1CCC2,5,-10,.
N#CC1=C(N)Oc2n[nH]c(-c3cccnc3)c2C1c1ccc([N+](=O)[O-])o1 (stereo not given),4,29,.
CC1=NNC(=O)C1CC(=O)N/N=C/C(Br)=C/c1ccccc1 (stereo not given),-15,23,.
CCCCOc1ccc(C(=O)N(C)CC(=O)Nc2ccc(C)cc2)cc1,.,0,.
CC(C)NC(=O)NS(=O)(=O)c1cnccc1NC1CC2CCC1C2 (stereo not given),.,-3,.
O=[N+]([O-])c1c(NCc2ccco2)ccc2nonc12,3,42*,20*
CN=CC1=C(O)c2ccccc2C1=O,13,-2,.
CCN(CC)CCOc1ccc(Br)cc1,.,-2,.
C=CCN1C(c2cccc(C(F)(F)F)c2)=CS/C1=C(/C#N)c1nnc(N2CCOCC2)n1-c1ccccc1,.,1,.
O=C(NC1CCCC1)C(c1ccc(F)cc1)N(Cc1ccc(F)cc1)C(=O)CCl (stereo not given),-11,56*,1.8*
Cc1ccc(N2C(=O)C(Cl)=C(N3CCN(C)CC3)C2=O)c(C)c1,.,81*,6.4*
C/C(CCc1ccccc1)=N\NC(=O)COc1ccccc1C,3,-1,.
Oc1ccc(Nc2nc(-c3ccc4ccccc4c3)cs2)cc1,7,34*,20*
O=C(OCc1nnc(-c2ccc(Cl)cc2)o1)c1ccc(O)cc1,7,0,.
O=C(Nc1ccc(F)cc1)C1CCN(c2ncnc3c2nc2n3CCCCC2)CC1,.,2,.
COc1ccccc1C(NC(=O)CC(C)C)c1c(O)ccc2ccccc12 (stereo not given),.,-5,.
COc1ccc(C(C(=O)NC2CCCCC2)N(C(=O)CCl)c2cccc(Cl)c2)cc1 (stereo not given),11,59*,?
COc1ccccc1N(CC(=O)NCc1ccc(F)cc1)C(=O)CCC(=O)Nc1ccccn1,11,-1,.
CC(=O)Nc1ccc(NC(C)=C(C#N)C#N)cc1,.,3,.
O=C(COC(=O)/C=C/c1cccc(F)c1)Nc1ccc2[nH]c(=O)[nH]c2c1,.,-1,.
SMILES,RmlCD inh 1536,RecA splice inh,GFP chromo cs
CCc1cc(C(c2ccccn2)N2CCN(C)CC2)c(NC(=O)c2ccccc2)s1 (stereo not given),10,3,.
Cn1c(-c2ccccc2)c(C(=O)CCl)c2ccccc21,-11,42*,14*
CCc1ccccc1NC(=S)N(CCN(C)C)C(C)c1cccnc1 (stereo not given),7,-1,.
O=C(COc1ccc2c3c(c(=O)oc2c1)CCC3)Nc1ccc(CN2CCOCC2)cc1,.,2,.
CCCCN(C(=O)c1cccc2c(=O)c(C)c(-c3ccccc3)oc12)c1ccccc1,.,33*,>38
CCN(c1ccccc1)S(=O)(=O)c1ccc(NC(=O)c2nc(S(C)(=O)=O)ncc2Cl)cc1,.,3,.
COc1cc(C(c2c(C)[nH][nH]c2=O)c2c(C)[nH][nH]c2=O)cc([N+](=O)[O-])c1O,-11,97*,0.45*
CN1C(=O)/C(=C/c2ccc(-c3ccccc3[N+](=O)[O-])o2)SC1=Nc1ccc(Cl)c(C(=O)O)c1,8,45*,23*
Cn1cnnc1SCC(=O)Nc1cccc(S(=O)(=O)N2CCOCC2)c1,3,1,.
N#CC1=C(N)Oc2n[nH]c(-c3cccnc3)c2C1c1cc(F)ccc1F (stereo not given),-9,0,.
CCNC(=S)N1CCN(S(=O)(=O)c2ccc(C)c(C)c2)CC1,-15,0,.
[O-]C1=N/[N+](=C/c2ccc(Cl)cc2)CC1,.,73*,29*
N#Cc1ccncc1Sc1ccc(Cl)cc1,.,-1,.
N#Cc1c(N)nc(SCc2ccncc2)c(C#N)c1-c1cccs1,.,-4,.
Nc1nc(-c2ccco2)nn1C(=O)c1ccc(Cl)cc1,8,34*,>38
CC(C)(C)NC(=O)C(c1ccc(Cl)cc1)N(Cc1ccco1)C(=O)CCl (stereo not given),.,69*,22*
CN1CCc2nc(SCc3ccc(Cl)cc3)c(C#N)c(-c3cccs3)c2C1,.,60*,8.7*
Cc1cc(C)cc(OC(=O)CS(=O)c2ccc(C(F)(F)F)cc2[N+](=O)[O-])c1 (stereo not given),.,43*,6.3*
CCN(Cc1ccncc1)C(=O)CCc1nnc(CCc2ccc(OC)cc2)o1,-6,1,.
CC12CCCC[C@@H]1CCC1C2CCC2(C)C1CC[C@@]2(O)CNCCO (stereo not given in full),.,-1,.
